GoLoco inh red: qHTS Assay for Inhibitors of RGS12 GoLoco Motif Activity (Red Fluorophore); Guanine nucleotide-binding protein G(i) subunit alpha-1 (Homo sapiens), P63096; Gai1:RGS12 GoLoco peptide FP, rhodamine, 10 min; Potency, µM (titrated, usually from 61.6 µM), without a hit: at the highest dose activity, negative = inhibition, most hits filed as inhibitors; actives 0.44% (n = 230,000); AID 880, 2007; active = well fitted inhibition curve with a large enough effect, not every such curve was filed as active; inactive = no such curve, though single readings can be large or run the other way; note: nearly all actives have a fitted effect of over 30% in size
Target sequence (P63096 whole entry, looked up): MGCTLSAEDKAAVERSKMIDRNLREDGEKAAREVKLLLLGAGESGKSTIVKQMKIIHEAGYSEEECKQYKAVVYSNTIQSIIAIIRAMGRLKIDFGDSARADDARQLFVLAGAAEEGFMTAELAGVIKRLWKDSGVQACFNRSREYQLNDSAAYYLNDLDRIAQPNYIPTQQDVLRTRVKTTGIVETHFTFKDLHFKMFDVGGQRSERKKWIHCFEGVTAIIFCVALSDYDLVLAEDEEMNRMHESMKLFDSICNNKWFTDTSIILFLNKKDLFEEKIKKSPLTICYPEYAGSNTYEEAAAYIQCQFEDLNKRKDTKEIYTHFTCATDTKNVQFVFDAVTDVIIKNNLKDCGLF
APEX1 inh: qHTS Assay for Inhibitors of the Human Apurinic/apyrimidinic Endonuclease 1 (APE1); Potency, µM (titrated, usually from 65.8 µM), for the others: at the highest dose activity change, negative = inhibition, hits mostly inhibitors; actives 0.35% (n = 350,000); DNA repair nuclease/redox regulator APEX1 (Homo sapiens), P27695; recombinant APE1, TAMRA/BHQ-2 abasic DNA cleavage fluorescence;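 note: plate controls were vehicle for no effect and reference inhibitor for full effect; nearly all actives have a fitted effect of over 55% in size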
Target sequence (P27695 whole entry, looked up): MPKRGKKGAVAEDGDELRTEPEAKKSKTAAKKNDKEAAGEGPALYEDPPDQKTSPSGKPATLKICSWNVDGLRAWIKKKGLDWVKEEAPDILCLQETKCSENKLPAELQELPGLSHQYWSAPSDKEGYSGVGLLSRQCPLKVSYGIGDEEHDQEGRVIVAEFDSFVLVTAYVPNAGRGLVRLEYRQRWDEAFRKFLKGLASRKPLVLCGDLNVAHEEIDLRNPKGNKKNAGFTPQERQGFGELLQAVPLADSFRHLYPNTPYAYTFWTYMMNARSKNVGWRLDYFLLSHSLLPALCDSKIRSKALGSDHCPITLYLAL
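Measures dequenching upon AP-site incision of a 5'-TAMRA/3'-BHQ-2 THF-containing duplex, 50 nM; human APE1 0.75 nM after 15 min room-temperature exposure to compound; kinetic three-point read at one-minute spacing.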
TRb-SRC2 inh: qHTS for Inhibitors of the Interaction of Thyroid Hormone Receptor and Steroid Receptor Coregulator 2 | Potency, µM (titrated, usually from 106 µM), for inactives: at the top dose activity change, negative = inhibition, hits mostly inhibitors | TRbeta-SRC2 peptide binding, fluorescence polarization; receptor liganded with 1 µM T3 | AID 1469, 2008 | actives 0.065% (n = 280,000) | Thyroid hormone receptor beta (Homo sapiens), P10828;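 note: plate controls were bound peptide for no effect and peptide without receptor for full effect; nearly all actives have a fitted effect of over 50% in size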
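Fluorescence polarization of 20 nM Texas Red SRC2 peptide (20-aa NR interaction domain) bound to 0.6 uM human TRb ligand-binding domain, with 1 uM T3, after 5 hr at ambient temperature; inhibition seen as decreased polarization.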
TexasRed fluor: Total Fluorescence Counterscreen for Inhibitors of the Interaction of Thyroid Hormone Receptor and Steroid Receptor Coregulator 2; Potency, µM (series often up to 106 µM), inactives show at the top dose fluorescence change, negative = quenching; TRb/SRC2 Texas Red total fluorescence interference; actives 0.29% (n = 280,000); active = well fitted curve in either direction with a large enough effect; inconclusive = small, poorly fitted or top-dose-only effect
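Flags fluorescent or light-absorbing compounds by total fluorescence, S + 2P, at 555 nm excitation and 632 nm emission. Mixture: 20 nM Texas Red SRC2 peptide, 0.6 uM human TRb LBD, 1 uM T3, 5% DMSO; compound exposure 5 h at ambient temperature.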
BLM inh: qHTS Assay for Inhibitors of Bloom's syndrome helicase (BLM) | recombinant BLM DNA unwinding, fluorescence dequenching | actives 0.2% (n = 350,000) | Potency, µM (highest dose often 56.1 µM), inactives show at the highest dose activity change, negative = inhibition, actives largely listed as inhibitors;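 note: plate controls were vehicle for no effect and no enzyme for full effect; nearly all actives have a fitted effect of over 35% in size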
RECQ1 inh: qHTS Assay for Inhibitors of RecQ-Like Dna Helicase 1 (RECQ1); RECQ1 DNA unwinding, red fluorescence kinetic read; Potency, µM (doses to about 57.3 µM), for inactives: at the top dose activity, negative = inhibition, most hits filed as inhibitors; ATP-dependent DNA helicase Q1 (Homo sapiens), P46063; actives 0.54% (n = 240,000);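 note: plate controls were vehicle for no effect and no enzyme for full effect; nearly all actives have a fitted effect of over 30% in size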
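50 nM RECQ1T1 preincubated 15 min with compound in Tris pH 8.0 buffer with MgCl2, DTT, Tween-20 and 2.5 ug/ml poly(dI-dC); started with 200 nM TAMRA/BHQ-2 forked duplex and 2 mM ATP. Unwinding read as fluorescence (525/598 nm), two reads 2 h apart.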
Active calls of the source: *; [ ] = remark or other dose. Compounds with a hit are over-represented: about 0.9% of the library has one in this group of screens. Unless noted, calls come from the whole dose curve; as a rule, active = well fitted curve in the direction sought with a large enough effect; inconclusive = small, poorly fitted or top-dose-only effect, or another doubt; inactive = no such curve, though single readings can be large; an effect the other way counts as inactive or inconclusive. Unless noted, % is set by controls: 0 for no effect and ±100 for the full control effect; potency is the fitted concentration of half-maximal effect.

How did CCOc1ccc(NC(=O)CCc2nnc3n(C)c(=O)c4sccc4n23)cc1 do in these assays?
TRb-SRC2 inh: 29.9%[53 µM]; TexasRed fluor: 0.0355µM*[quencher]; BLM inh: 3.2%

What do the screens show for `COc1ccc(CNC(=O)CN2C(=O)c3cccnc3Oc3ccc(C)cc32)cc1`?
TRb-SRC2 inh: -22.5%; TexasRed fluor: 20µM*[quencher]; BLM inh: -0.5%

Results for FC(F)(F)c1ccc(-c2noc(-c3ccccc3)c2I)cc1 ?
GoLoco inh red: 7.0%; APEX1 inh: -0.7%; TRb-SRC2 inh: 3.2%; TexasRed fluor: -2.8%; BLM inh: -4.7%[75.6 µM]; RECQ1 inh: inactive

How did COc1ccc2c(c1)c(=O)oc1cc(OCC(=O)N3CCCC(C)C3)ccc12 (stereo unspecified) do in these assays?
GoLoco inh red: 2.0%; APEX1 inh: inconclusive; TRb-SRC2 inh: -15.6%; TexasRed fluor: -5.2%; BLM inh: -7.3%; RECQ1 inh: inactive

How did COc1c(O)c(O)cc2c1oc1c3ccccc3oc(=O)c21 do in these assays?
GoLoco inh red: -30.0%; APEX1 inh: 28.2µM*; TRb-SRC2 inh: 10.4%; TexasRed fluor: -10.4%; BLM inh: 14.1µM*; RECQ1 inh: 11.2µM*

Results for Cc1ccc(S(=O)(=O)/N=C2/C=C(Sc3ncn[nH]3)C(=O)c3ccccc32)c(C)c1 ?
GoLoco inh red: -27.2%; APEX1 inh: -6.5%; TRb-SRC2 inh: 28.2µM*; TexasRed fluor: -14.7%; BLM inh: 28.2µM*; RECQ1 inh: -12.4%

How did Cc1nc2cnc(N3CCN(C)CC3)nc2n(Cc2ccc(F)cc2)c1=O do in these assays?
GoLoco inh red: -8.2%; APEX1 inh: 13.4%; BLM inh: 4.9%; RECQ1 inh: -3.9%

Results for COc1cc(/C=C2/C(=O)c3cccc([N+](=O)[O-])c3C2=O)c(Br)cc1O ?
GoLoco inh red: 19.9%; APEX1 inh: inconclusive; TRb-SRC2 inh: -5.7%; TexasRed fluor: -19.7%; BLM inh: -19.3%; RECQ1 inh: 25.1µM*

How did O=C(OCCOCCOC(=O)c1ccccc1)c1ccccc1 do in these assays?
TRb-SRC2 inh: 9.8%[201 µM]; TexasRed fluor: 3.5%[201 µM]

Results for CCOCCCNC1=C(Cl)C(=O)c2ccccc2C1=O ?
GoLoco inh red: 3.16µM*; APEX1 inh: -6.7%; TRb-SRC2 inh: 1.9%; TexasRed fluor: -2.1%; BLM inh: -19.5%; RECQ1 inh: -8.9%

Results for COC(=O)c1c(NC(=O)/C=C/C(=O)O)sc(C)c1-c1ccc(C)cc1 ?
GoLoco inh red: 6.9%; APEX1 inh: 7.5%; TRb-SRC2 inh: inconclusive; TexasRed fluor: -2.8%; BLM inh: -6.1%; RECQ1 inh: inactive

Results for COc1ccc(C2C=C(c3ccc(Cl)cc3)Nc3nc(-c4ccc(Cl)cc4)nn32)cc1 (stereo unspecified) ?
TRb-SRC2 inh: 13.2%; TexasRed fluor: -3.2%; BLM inh: -14.1%

What do the screens show for `O=C(c1ccc(=O)oc1)N1CCOCC1`?
APEX1 inh: 14.1µM*; TRb-SRC2 inh: 2.4%; TexasRed fluor: -9.1%; BLM inh: 48.9%; RECQ1 inh: -9.7%

How did CCOC(=O)c1ccccc1NC(=O)N1CCOc2ccc(Cl)cc21 do in these assays?
TRb-SRC2 inh: -6.7%; TexasRed fluor: 4.47µM*[quencher]; BLM inh: -2.1%

How did O=C(COc1ccc(F)cc1)NCC(c1ccc(Cl)cc1)N1CCCCC1 (stereo unspecified) do in these assays?
TRb-SRC2 inh: -25.9%; TexasRed fluor: 39.8µM*[quencher]; BLM inh: -3.0%

Results for CC(=O)OCCNc1cc(N2CCN(C)CC2)c2noc3c2c1C(=O)c1ccccc1-3 ?
GoLoco inh red: 217.9%; APEX1 inh: -10.8%; TRb-SRC2 inh: 44.7µM*; TexasRed fluor: 50.1µM*[fluorescent]; BLM inh: -23.9%; RECQ1 inh: -18.4%

What do the screens show for `CCCCCn1c(N)c(-c2nc3ccccc3o2)c2c([N+](=O)[O-])nn(C)c(=O)c21`?
GoLoco inh red: -10.5%; APEX1 inh: 7.2%; TRb-SRC2 inh: -0.4%; TexasRed fluor: -1.7%; BLM inh: 15.8µM*; RECQ1 inh: -1.2%

How did CC(C)c1ccc(NC(=O)C2(C)Cc3ccccc3C(=O)O2)cc1 (stereo unspecified) do in these assays?
TRb-SRC2 inh: -2.2%; TexasRed fluor: -0.6%; BLM inh: -3.5%

Results for CCOC(=O)N1CCc2c(sc(NCc3cc(OC)ccc3OC)c2C(=O)Nc2cc(OC)ccc2OC)C1 ?
TRb-SRC2 inh: -21.5%; TexasRed fluor: 398µM*[quencher]; BLM inh: -6.0%

What do the screens show for `CCOC(=O)C(C)CC(C)C(=O)N1CCOCCOCCN(C(=O)C(C)CC(C)C(=O)OCC)CCOCC1` (stereo unspecified)?
GoLoco inh red: -2.6%; APEX1 inh: -1.5%; TRb-SRC2 inh: -4.5%; TexasRed fluor: -5.3%; BLM inh: -2.8%; RECQ1 inh: -2.0%

Results for COC(=O)Cn1c(=O)c2c(nc3n2CCN3c2cccc(C)c2)n(C)c1=O ?
TRb-SRC2 inh: 10.5%; TexasRed fluor: 6.0%; BLM inh: -3.0%

How did CCCSc1nc(C)c(-c2csc(C(C#N)=C3CCCC3)n2)cc1C#N do in these assays?
GoLoco inh red: 112.6%; APEX1 inh: inconclusive; TRb-SRC2 inh: 20.9%; TexasRed fluor: -13.3%; BLM inh: -6.0%; RECQ1 inh: 7.94µM*

Results for CC(C)c1ccc(S(=O)(=O)/N=C2/C=C(Sc3ncn[nH]3)C(=O)c3ccccc32)cc1 ?
GoLoco inh red: -40.0%; APEX1 inh: 4.5%; TRb-SRC2 inh: -19.3%; TexasRed fluor: 0.7%; BLM inh: 10µM*; RECQ1 inh: -0.2%
